Results reported in PMC6919601, “Identification of Plasmodium dipeptidyl aminopeptidase allosteric inhibitors by high throughput screening” (PLoS ONE, 2019).
Out of some 110,000 compounds screened, about 230 (0.21%) showed an effect of 50% or more. What follows is part of a selection rich in strong results, with near analogues and random picks from the rest.

Biological target: DPAP1 (Plasmodium falciparum, UniProt Q8IIJ9)
Assay: primary screen, percent inhibition; read by cleavage of a fluorogenic dipeptide substrate; higher = more effect of the substance
Parameters: species or system P. falciparum D10 trophozoite lysates; single well
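Also: 30 min substrate incubation versus DMSO and 10 µM JCP410 controls.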

Chain of DPAP1 (Q8IIJ9 whole entry, looked up): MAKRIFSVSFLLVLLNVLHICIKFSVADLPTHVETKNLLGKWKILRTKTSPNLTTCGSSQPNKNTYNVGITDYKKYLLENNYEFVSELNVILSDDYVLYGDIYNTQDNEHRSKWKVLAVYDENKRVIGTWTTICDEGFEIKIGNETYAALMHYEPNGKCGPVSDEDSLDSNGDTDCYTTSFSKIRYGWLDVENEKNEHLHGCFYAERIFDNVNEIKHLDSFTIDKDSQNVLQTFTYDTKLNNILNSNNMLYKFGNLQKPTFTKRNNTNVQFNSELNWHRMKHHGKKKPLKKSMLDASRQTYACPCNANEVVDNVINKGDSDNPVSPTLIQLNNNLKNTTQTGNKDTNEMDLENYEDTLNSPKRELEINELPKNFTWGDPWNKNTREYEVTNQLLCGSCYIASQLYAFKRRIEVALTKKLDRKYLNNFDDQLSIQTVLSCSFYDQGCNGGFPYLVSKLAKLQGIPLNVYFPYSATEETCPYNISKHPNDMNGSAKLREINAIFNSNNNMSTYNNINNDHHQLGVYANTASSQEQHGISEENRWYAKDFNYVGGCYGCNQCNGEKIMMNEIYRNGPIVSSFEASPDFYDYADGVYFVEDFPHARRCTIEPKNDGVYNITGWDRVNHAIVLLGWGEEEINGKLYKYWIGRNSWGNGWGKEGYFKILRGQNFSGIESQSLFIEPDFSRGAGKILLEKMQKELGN

Point of comparison: `COc1ccc(-c2nc3scc(CCNC(=O)c4cc(OC)c(OC)c(OC)c4)n3n2)cc1`, “% Inhibition @ 10 uM” value 5.49%. Against it:
- O=C(CCCC(=O)c1ccccc1)NC(c1ccccc1)c1ccccc1 — lower, -1.46%
- c1ccc(CSc2nccn2Cc2ccccc2)cc1 — lower, -1.97%
- CC(C)CC(=O)Nc1ccc(-c2nc3cc(Cl)ccc3o2)cc1 — lower, -1.57%
- Cc1ccc(CNS(=O)(=O)c2cn(C)cn2)cc1 — lower, 1.47%
- Cc1ccc(S(=O)(=O)Nc2nnc(C)s2)cc1 — lower, -1.77%
- Cn1cnc(S(=O)(=O)Nc2nnc(S)s2)c1 — higher, 95.5%
- Cc1csc(NC(=O)C(CCS(C)(=O)=O)N2Cc3ccccc3C2=O)n1 (stereo not drawn) — lower, 0.0322%
- O=C(/C=C/c1ccco1)c1ccc(C(=O)/C=C/c2ccco2)cc1 — lower, -0.268%
- COc1ccc(C(=O)/C=C/c2ccco2)cc1 — higher, 60.2%
- O=C(/C=C/c1ccco1)c1ccc(F)cc1 — higher, 14.1%
- COc1ccc(CCNC(=O)CN2C(=O)c3ccccc3C2=O)cc1 — lower, 1.33%
- Cc1nn(C)cc1CN(C)C(=O)c1cc2nc(-c3ccccc3)cc(C(F)(F)F)n2n1 — lower, 4.59%
- Cc1cc(N(C)C)c(=O)n(-c2ccccc2)n1 — higher, 5.74%
- O=C1/C(=C/c2ccc3nccnc3c2)CN(Cc2ccccc2)C/C1=C\c1ccc2nccnc2c1 — higher, 6.89%
- O=C1/C(=C\c2ccccn2)CN(Cc2ccccc2)C/C1=C\c1ccccn1 — higher, 55.7%
- O=C1/C(=C\c2cccnc2)CN(Cc2ccccc2)C/C1=C\c1cccnc1 — lower, 0.287%
- O=C(CCN1C(=O)C2C3C=CC(C3)C2C1=O)Nc1cccnc1 (stereo not drawn) — lower, -0.551%
- CCN(CC)C(=O)Cn1cc(S(=O)(=O)Cc2cc(C)ccc2C)c2ccccc21 — lower, 0.292%
- Cc1cccc(NC(=O)C2CC3CCC2C3)n1 (stereo not drawn) — lower, -2.66%
- COc1ccc(S(=O)(=O)N2CCSC2c2ccccc2Cl)cc1 (stereo not drawn) — higher, 68.6%
- COc1ccc(S(=O)(=O)N2CCSC2c2ccc(C)cc2)cc1 (stereo not drawn) — lower, -3.45%
- COc1ccc(S(=O)(=O)N2CCSC2c2ccccc2)cc1 (stereo not drawn) — lower, 3.19%
- CN(C)c1ccc(/C=C(\C#N)c2nc(-c3ccc(-c4ccccc4)cc3)cs2)cc1 — higher, 5.77%
- CCn1ccnc1C(O)(c1ccccc1)c1ccc(C)cc1 (stereo not drawn) — lower, 4.67%
- CCN1C(=O)C(=CNc2ccc3c(c2)-c2ccccc2C3)C(=O)N(CC)C1=O — lower, -0.996%
- Nc1c(C(=O)Nc2ccccn2)sc2nc(-c3cccs3)cc(C(F)(F)F)c12 — lower, -5.07%
- CCc1nnc(NC(=O)c2sc3nc(-c4cccs4)cc(C(F)(F)F)c3c2N)s1 — lower, 0.487%
- Nc1c(C(=O)Nc2nccs2)sc2nc(-c3cccs3)cc(C(F)(F)F)c12 — higher, 76.8%
- CC(=O)c1ccc(NC(=O)C(C)Oc2ccccc2C)cc1 (stereo not drawn) — lower, -5.92%
- Cc1nc2c3ccccc3n3c(CCCC(=O)NC4CCN(Cc5ccccc5)CC4)nnc3n2n1 — lower, 2.04%
- CCCN1CCN(C(=O)Cn2cccc2C(=O)c2ccccc2)CC1 — lower, 1.15%
- CCOc1ccc(-c2cc(NC(=O)Cn3ncc4c(=O)oc5ccc(C)cc5c43)on2)cc1 — lower, -5.25%
- CCCCSc1nc(-c2cccs2)cc(C(F)(F)F)c1C#N — higher, 60.7%
- N#Cc1sc2nc(-c3cccs3)cc(C(F)(F)F)c2c1N — lower, -2.32%
- N#Cc1c(C(F)(F)F)cc(-c2cccs2)nc1SCc1ccncc1 — higher, 57.7%
- CCS(=O)CCSc1nc(-c2cccs2)cc(-c2ccccc2)c1C#N (stereo not drawn) — higher, 7.76%
- Cc1cccc(NC(=O)CSc2nc(-c3cccs3)cc(C(F)(F)F)c2C#N)n1 — higher, 18.3%
- N#Cc1c(C(F)(F)F)cc(-c2cccs2)nc1SCC(=O)Nc1nccs1 — lower, 0.121%
- CCSc1nc(-c2cccs2)cc(C(F)(F)F)c1C#N — higher, 82.6%
- CC(=O)NCCSc1nc(-c2cccs2)cc(-c2ccc(F)cc2)c1C#N — higher, 5.65%
- N#Cc1c(C(F)(F)F)cc(-c2cccs2)nc1S — higher, 88.5%
- N#Cc1c(-c2cccs2)cc(-c2ccccc2)nc1S — higher, 20.6%
- CCSc1nc(-c2ccc(OC)cc2)cc(C(F)(F)F)c1C#N — lower, -1.4%
- N#Cc1c(C(F)(F)F)cc(-c2cccs2)nc1SCC(=O)Nc1ccccn1 — lower, 2.44%
- Cc1ccnc(NC(=O)c2ccc(C)c(C)c2)c1 — lower, 2.64%
- O=c1oc2c3c(c(Cl)cc2c2c1CCCC2)OCN(Cc1ccco1)C3 — lower, 4.13%
- O=C(Nc1ccc([N+](=O)[O-])cc1)c1ccc(-c2ccccc2)cc1 — lower, 2.62%
- CC(=O)N1CCN(C2CCc3ccccc3C2)CC1 (stereo not drawn) — lower, 0.217%
- CCC(C)NC(=O)c1ccccc1NS(=O)(=O)c1ccc(NC(C)=O)cc1 (stereo not drawn) — lower, -0.872%
- COc1ccc(C2=N/C(=C\C=C\c3ccccc3)C(=O)O2)cc1 — higher, 7.01%
- Cc1ccc(NC(=O)C(CC(C)C)N2Cc3ccccc3C2=O)nc1 (stereo not drawn) — lower, -0.234%
- O=C(c1ccc(Br)cc1)N1CCN(c2ccc(F)cc2)CC1 — lower, 0.815%
- N#CNC(=N)CSc1nc(-c2ccccc2)cc(C(F)(F)F)c1C#N — lower, 0.0719%
- C#CCSc1nc(-c2ccccc2)cc(C(F)(F)F)c1C#N — lower, -10.2%
- N#Cc1c(C(F)(F)F)cc(-c2ccccc2)nc1S — higher, 73.6%
- COc1cc(/C=C2/NC(=O)N(Cc3ccccc3F)C2=O)cc(Br)c1O — higher, 63%
- C=CCc1cc(/C=C2/NC(=O)N(Cc3ccccc3F)C2=O)cc(OC)c1O — lower, -2.63%
- COc1cc(/C=C2/NC(=O)N(Cc3ccccc3F)C2=O)cc(Cl)c1O — lower, -1.28%
- Cc1oc(-c2ccc3c(c2)OCCO3)cc1C(=O)NCC(=O)O — lower, -1.69%
- CCCNC(=O)c1cc2n(n1)C(C(F)(F)F)CC(c1ccc(Br)cc1)N2 (stereo not drawn) — lower, -0.67%
- COc1ccc(NC(=O)C2=C(C)NC(=O)NC2c2ccc(OC)cc2)cc1 (stereo not drawn) — higher, 9.5%
- COc1ccc(NC(=O)C2=C(C)NC(=O)NC2c2ccc(C)cc2)cc1 (stereo not drawn) — lower, -2.18%
- COc1ccc(NC(=O)C2=C(C)NC(=O)NC2c2ccc(Br)cc2)cc1 (stereo not drawn) — higher, 57.9%
- Cc1ccc(-c2nn3c(CC#N)nnc3c3ccccc23)cc1 — higher, 6.38%
- CC(C)Oc1ccc(-c2cc(C(=O)NCCCN3CCOCC3)c3ccccc3n2)cc1 — lower, -12.3%
- O=C(Nc1ccc2c3c1C1C=CCC1CN3CC1CC=CC21)c1ccccc1 (stereo not drawn) — lower, 2.4%
- Cc1cc(C)c2c3c1C1C=CCC1CN3C(C(=O)O)C1CC=CC21 (stereo not drawn) — lower, 3.65%
- O=C1NC(=O)c2c1cc1c3c2C2C=CCC2CN3CC2CC=CC12 (stereo not drawn) — higher, 64.9%
- COc1cccc(CN(C(=O)c2cc3ccccc3oc2=O)C2CCS(=O)(=O)C2)c1 (stereo not drawn) — lower, 0.366%
- CCSc1cc(C)nc2ncnn12 — higher, 7.56%
- CC(C)CCNc1c(-c2cccc(Cl)c2)[nH]c2c(C#N)cnn12 — lower, -4.71%
- COc1cccc(-c2[nH]c3c(C#N)cnn3c2NCCC(C)C)c1 — higher, 76.4%
- Cc1cccc(-c2[nH]c3c(C#N)cnn3c2NCCC(C)C)c1 — lower, 3.84%
- c1ccc2c(c1)ncn2Cc1nnc2sc(-c3ccc4c(c3)OCCO4)nn12 — higher, 45%
- Cc1ccc(S(=O)(=O)N(CC(=O)NC2CC3CCC2C3)c2ccc(Cl)cc2)cc1 (stereo not drawn) — lower, -0.695%
- CCc1ccc(CNC(=O)NCc2noc3ccc(C)cc23)cc1 — lower, 2.19%
- COc1ccc(CN2CCN(Cc3cccc(C)c3)CC2)c(OC)c1OC — higher, 53.3%
- COc1cccc(CN2CCN(Cc3ccc(OC)c(OC)c3OC)CC2)c1 — lower, -6.74%
- COc1cccc(CN2CCN(Cc3cccc(C)c3)CC2)c1OC — lower, -4.16%
- Cc1[nH]c2ccccc2c1CCNC(=S)NC(C)(C)C — lower, -0.431%
- O=C(CCNS(=O)(=O)c1ccc2nc(O)ccc2c1)NC1CCCc2ccccc21 (stereo not drawn) — lower, -2.26%
- CCn1cc(CNC(=O)c2cc(-c3ccccc3OC)nc3ccccc23)cn1 — lower, -10.2%
- COc1ccccc1C(=O)Nc1cccc(F)c1 — lower, -5.29%
- Cc1cc(C)n(CC(O)Cn2c3ccccc3c3ccccc32)c(=O)n1 (stereo not drawn) — higher, 80.2%
- OCC(O)Cn1c2ccccc2c2ccccc21 (stereo not drawn) — lower, 1.44%
- Cc1cc(C)n(CC(O)Cn2c3ccccc3c3ccccc32)n1 (stereo not drawn) — lower, -10.2%
- Cc1ccc(-c2csc(C3C(N)=NC(S)=C(C#N)C34CCCCC4)n2)cc1 (stereo not drawn) — higher, 89.8%
- Cc1ccc(-c2csc(N)n2)cc1 — higher, 20.7%
- O=C1CC(c2nc(-c3ccccc3)cs2)C2(CCCCC2)O1 (stereo not drawn) — lower, 4.08%
- CNC(=S)N(CCc1c(C)[nH]c2ccc(Cl)cc12)Cc1ccccn1 — lower, -4.14%
- COc1ccc(C(=O)NCc2nnc(SCC(=O)NC3CCCCC3)o2)cc1 — higher, 76.6%
- COc1ccc(C(=O)NCc2nnc(SCC(=O)Nc3nnc(C)s3)o2)cc1 — higher, 84%
- Cc1nnc(NC(=O)CSc2nnc(CNC(=O)c3cccs3)o2)s1 — lower, -3.39%
- Cc1nnc(NC(=O)CSc2nnc(CNC(=O)COc3ccc(Cl)cc3)o2)s1 — lower, -5.27%
- COc1ccc(C(=O)NCc2nnc(SCC(=O)NCC3CCCO3)o2)cc1 (stereo not drawn) — higher, 8.26%
- COc1cc(C(=O)NCc2nnc(SCC(=O)NC3CCCCC3)o2)cc(OC)c1OC — lower, 1.64%
- NC(=O)/C=C/C(=O)Nc1ccccc1 — lower, -3.13%
- CCCCNC(=O)CCc1nc2cccnc2n1Cc1ccccc1 — lower, 3.96%
- CCOc1ccc2c3c(c(=O)oc2c1)CCC3 — lower, -3.38%
- CCCC1CCC(C2=N/C(=C\c3cc(OC)c(OC)cc3OC)C(=O)O2)CC1 (stereo not drawn) — lower, -3.33%
- O=C(CSc1nc2ccccc2o1)N1CCN(c2nnc(-c3ccccc3)c3ccccc23)CC1 — lower, 2.46%
